# A selection: hits, their analogues and other compounds. The true share with any hit is near 8.5%.
# FBPA coupling cs: qHTS Assay for Inhibitors of Fructose-1,6-bisphosphate Aldolase from Giardia Lamblia: Coupling assay counterscreen; 290,000 tested, 0.67% active; AID 2472, 2010; coupling enzyme system counterscreen, AmpLite Red fluorescence; activity change, negative = inhibition, % at 58.2 µM, hits read low; in the data active = activity change below about -30%
#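 First, compound is pin-transferred into glyceraldehyde-3-phosphate coupling-enzyme reagent at 57.5 uM final and held 10 min at RT. Next, substrate, coupling system and AmpLite Red are added. After 20 min RT, fluorescence (525/598 nm) is read.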
# NPSR antag: qHTS Assay for Antagonists of the Neuropeptide S Receptor: cAMP Signal Transduction | CHO-NPSR cells, cAMP TR-FRET, antagonist mode | AID 1461, 2008 | Q6W5P4 | Potency, µM (series often up to 38.3 µM), inactives show at the top dose activity change, negative = inhibition, actives largely listed as inhibitors | 220,000 tested, 1% active; note: potency is the fitted concentration of half-maximal effect; nearly all actives have a fitted effect of over 50% in size
# GoLoco inh red: qHTS Assay for Inhibitors of RGS12 GoLoco Motif Activity (Red Fluorophore). Guanine nucleotide-binding protein G(i) subunit alpha-1 (Homo sapiens), P63096. Gai1:RGS12 GoLoco peptide FP, rhodamine, 10 min. Potency, µM (titrated, usually from 61.6 µM), for the others: at the top dose activity, negative = inhibition, actives largely listed as inhibitors. 230,000 tested, 0.44% active; active = well fitted inhibition curve with a large enough effect, not every such curve was filed as active; inactive = no such curve, though single readings can be large or run the other way; note: potency is the fitted concentration of half-maximal effect; nearly all actives have a fitted effect of over 30% in size
# Target sequence (P63096 whole entry, looked up): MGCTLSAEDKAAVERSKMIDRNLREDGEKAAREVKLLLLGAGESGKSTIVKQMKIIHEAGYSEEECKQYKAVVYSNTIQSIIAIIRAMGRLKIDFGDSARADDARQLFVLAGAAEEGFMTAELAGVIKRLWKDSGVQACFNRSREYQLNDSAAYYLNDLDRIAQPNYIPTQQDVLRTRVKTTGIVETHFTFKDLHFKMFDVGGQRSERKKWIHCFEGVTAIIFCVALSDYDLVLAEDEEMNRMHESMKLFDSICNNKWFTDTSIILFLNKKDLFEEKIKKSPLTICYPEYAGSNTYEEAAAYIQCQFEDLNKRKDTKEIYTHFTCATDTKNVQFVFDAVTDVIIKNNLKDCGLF
# ALDH1A1 block: qHTS Assay for Inhibitors of Aldehyde Dehydrogenase 1 (ALDH1A1); Purified ALDH1A1, NADH fluorescence, propionaldehyde substrate; Potency, µM (top dose mostly 75.3 µM), without a hit: at the top dose activity, negative = inhibition, usual class: inhibitors; 220,000 tested, 7.3% active; AID 1030, 2008; active = well fitted inhibition curve with a large enough effect, not every such curve was filed as active; inconclusive = small, poorly fitted or top-dose-only effect, or another doubt; inactive = no such curve, though single readings can be large or run the other way;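 note: potency is the fitted concentration of half-maximal effect; plate controls were no enzyme wells and a reference inhibitor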
# Sfp inh: qHTS Assay for Inhibitors of Bacillus subtilis Sfp phosphopantetheinyl transferase (PPTase); 4'-phosphopantetheinyl transferase ffp (Bacillus subtilis), Q9F4F7; Biochemical Sfp PPTase activity, qHTS; Potency, µM, for inactives: largest response in the series, negative = inhibition, actives largely listed as inhibitors; 310,000 tested, 3.5% active; AID 1490, 2009;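 note: the enzyme is Sfp with the accession as filed and its product quenches rhodamine fluorescence; potency is the fitted concentration of half-maximal effect; 0% = enzyme reaction without inhibitor and -100% = no enzyme wells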
#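 Compounds were incubated with enzyme (final 15 nM) for 15 min at room temperature before substrate addition started the reaction. Fluorescence at 525 nm excitation, 598 nm emission was recorded immediately and after 30 minutes.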
# KDM4E inh: qHTS Assay for Inhibitors of Human Jumonji Domain Containing 2E (JMJD2E) | Lysine-specific demethylase 4E (Homo sapiens), B2RXH2 | JMJD2E catalytic domain, FDH-coupled NADH fluorescence (FDH is formaldehyde dehydrogenase) | Potency, µM (highest dose often 57.1 µM), without a hit: at the highest dose activity change, negative = inhibition, usual class: inhibitors | 230,000 tested, 1.6% active; active = well fitted inhibition curve with a large enough effect, not every such curve was filed as active; inconclusive = small, poorly fitted or top-dose-only effect, or another doubt; inactive = no such curve, though single readings can be large or run the other way;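 note: potency is the fitted concentration of half-maximal effect; 0% = wells with enzyme and -100% = buffer wells without enzyme; nearly all actives have a fitted effect of over 50% in size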
# Target sequence (B2RXH2 1-337 limits assumed): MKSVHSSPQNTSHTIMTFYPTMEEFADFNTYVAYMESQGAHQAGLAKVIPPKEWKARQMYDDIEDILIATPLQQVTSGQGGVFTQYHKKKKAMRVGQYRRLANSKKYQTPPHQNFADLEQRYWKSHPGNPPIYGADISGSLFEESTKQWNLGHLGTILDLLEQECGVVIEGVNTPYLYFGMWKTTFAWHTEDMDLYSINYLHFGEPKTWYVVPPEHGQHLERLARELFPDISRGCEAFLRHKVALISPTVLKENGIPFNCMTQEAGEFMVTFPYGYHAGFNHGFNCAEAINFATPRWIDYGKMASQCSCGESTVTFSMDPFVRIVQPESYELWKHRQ
# * = called active by the depositor; ? = inconclusive; . = no result given; [ ] = dose if it differs, or a comment. Unless noted, calls come from the whole dose curve; as a rule, active = well fitted curve in the direction sought with a large enough effect; inconclusive = small, poorly fitted or top-dose-only effect, or another doubt; inactive = no such curve, though single readings can be large; an effect the other way counts as inactive or inconclusive. Unless noted, % is set by controls: 0 for no effect and ±100 for the full control effect.
SMILES,FBPA coupling cs,NPSR antag,GoLoco inh red,ALDH1A1 block,Sfp inh,KDM4E inh
O=C(CN1CCN(S(=O)(=O)c2ccc(Cl)cc2)CC1)Nc1ccc2c(c1)OCCO2,-1,-22%[46.1 µM],4%,?,16%,-1%
Cc1csc(NC(=O)c2nc(-c3ccccc3)n(-c3ccccc3)n2)n1,1,?,-3%,14µM*,-6%,-2%
CC1CCCN(C(=O)C2CCN(S(=O)(=O)c3cccc4nonc34)CC2)C1 (stereo not given),1,.,.,.,11%,.
CC(=O)c1ccc(N2CCN(C(=O)c3ccco3)CC2)c(F)c1,1,-12%[46.1 µM],8%,3.5µM*,6%,5%
COc1cc(/C=C/C(=O)N2CCN(C(=O)/C=C/c3cc(OC)c(OC)c(OC)c3)CC2)cc(OC)c1OC,-1,.,.,.,18%,.
Cc1cc(C)c(S(=O)(=O)N2CCOC2CNC(=O)C(=O)NCc2ccncc2)c(C)c1 (stereo not given),.,.,.,.,6%,.
CCN(Cc1ccccc1)C(=O)COc1ccccc1,1,.,.,.,7%,.
CC(C)Oc1ccc(CCC(=O)N/N=C/c2ccc3c(c2)OCO3)cc1,-5,.,.,.,7%,.
CCCn1c(=O)c2ccccc2n2c(=S)[nH]nc12,0,.,.,.,79µM*,.
O=C(/C=C/c1ccc(N2CCCCC2)c([N+](=O)[O-])c1)c1ccc(S(=O)(=O)N2CCCC2)cc1,1,-18%,15%,4.5µM*,4%,1%
O=C(CSc1nc(-c2ccccc2)c(-c2ccccc2)o1)NCCCO,.,.,.,.,2%,.
N#Cc1c(N(CCO)CCO)nc(N)c2c(N)nc3c(c12)CC(=O)N3CC1CCCO1 (stereo not given),-38*,2%[7.67 µM],-132%,.,?,?
CC1(C)Cc2c(c(-c3ccco3)nc3n[nH]c(N)c23)CO1,2,?,2%,25µM*,3%,-26%
Clc1ccc(/C=N/N2CCCCC2)cc1,0,-48%,-21%,.,10%,3%
Cc1ccc(C)c(NC(=S)N/N=C/C(C)c2ccccc2)c1 (stereo not given),2,?,9%,?,-30%,-16%
CCN(CC)S(=O)(=O)c1ccc(-c2csc(C)n2)cc1,5,23%,5%,25µM*,-1%,9%
COc1ccc(OC)c(S(=O)(=O)N2CCC(C(=O)NCc3ccc4c(c3)OCO4)CC2)c1,.,.,.,.,13%,.
O=C(CSc1nnnn1-c1cccc2c1CCCC2)N1CCCC1,0,-18%[46.1 µM],9%,14µM*,?,-1%
CCN1C(=O)C(CC(=O)Nc2ccc(OC)cc2)N(CCc2ccc(OC)cc2)C1=S (stereo not given),-4,-29%,-14%,2.2µM*,20%,-7%
CCNC(=O)c1cc(S(=O)(=O)N2CCSCC2)ccc1OC,4,.,.,.,4%,.
O=C(c1csc2ccccc12)n1cccn1,-1,-2%[46.1 µM],10%,11µM*,-5%,-5%
COc1ccc(-c2nc3cnc(Oc4cccc(Cl)c4)nc3n(CCC#N)c2=O)cc1,3,.,-6%,?,8%,.
O=C(COC(=O)C12CC3CC(CC(C3)C1)C2)NC12CC3CC(CC(C3)C1)C2,-1,?,-7%,14µM*,-10%,10%
Cc1ccc(C(NC(=O)N2CCCC2)C(Cl)Cl)cc1F (stereo not given),6,8%,2%,11µM*,-27%,-7%
CCC1(C)NC(=O)N(/N=C/c2ccc(C)s2)C1=O (stereo not given),-1,.,.,.,11%,.
SMILES,FBPA coupling cs,NPSR antag,GoLoco inh red,ALDH1A1 block,Sfp inh,KDM4E inh
COc1ccc(C(=O)NC(CC(=O)O)c2cc([N+](=O)[O-])ccc2Cl)c(SC)c1 (stereo not given),15,-9%,0%,8.9µM*,-17%,-8%
COc1cc(C(=O)OCCNC(=O)c2ccncc2)cc(OC)c1OC,-2,-10%[46.1 µM],-14%,7%,5%,-6%
CCN1C(=O)/C(=C/c2cc(C)n(C)c2C)SC1=Nc1ccc(OC)cc1,1,?,10%,1.3µM*,-7%,-21%
COc1cc(/C=N/N2CCCCC2)cc(OC)c1O,-14,.,.,.,45µM*,.
CCOC(=O)c1ccc(N2C(=O)C3C(C2=O)C(C(=O)c2ccc(Cl)cc2)N2CCCC32)cc1 (stereo not given),-1,?,41%,13µM*,?,?
Cc1nc(C)c(C(=O)NCc2ccccc2Cl)o1,-24,-1%[46.1 µM],-12%,22µM*,89µM*,4%
COc1cc(NC(=O)CCc2nnc3ccc(N4CCC5(CC4)OCCO5)nn23)cc(OC)c1,-2,.,.,.,4%,.
CN1CCN(c2nc3c(c(=O)[nH]c(=O)n3C)n2CCSc2nnnn2-c2ccccc2)CC1,-3,8%,-4%,.,23%,1%
Cc1ccc(S(=O)(=O)NCC(=O)N(CC(=O)NCC2CCCO2)Cc2ccco2)cc1 (stereo not given),4,6%,39%,18µM*,-9%,-31%
COc1cccc(/C=N/n2c(N)c(S(=O)(=O)c3cccs3)c3nc4ccccc4nc32)c1,1,-3%[46.1 µM],9%,?,3%,?
CCOC(=O)C1C(=O)C=C(c2ccc(C)cc2)CC1c1ccco1 (stereo not given),5,-26%[46.1 µM],5%,?,?,0%
Cn1c(Cc2ccccc2)nnc1SCC(=O)NC1CCCC1,2,.,.,.,9%,.
COc1ccc(C(=O)N2CCC3(CC2)CN(c2ncccn2)C3)cc1,6,.,6%,?,-9%,.
COC(=O)/C(=C\c1ccc([N+](=O)[O-])o1)NC(=O)c1ccccc1,-2,-6%[46.1 µM],12%,11%,10%,-6%
COc1ccc(NC(=S)N(Cc2ccc(Cl)cc2)Cc2ccc(C(=O)O)cc2)cc1Cl,-2,-39%,-4%,20µM*,50µM*,-6%
CCOC(=S)SCc1cn2ccccc2n1,0,9%,15%,?,50µM*,-19%
CC(=O)N1[C@H](Cc2ccccc2)C=C[C@]1(C)C(=O)O,0,.,-2%,28µM*,25%,0%
COCCn1c(=O)[nH]c2cc(C(=O)N3CCN(c4cccc(C)c4C)CC3)ccc2c1=O,1,.,.,.,24%,.

# Screening results as filed in PubChem.
